Reference: PubChem BioAssay (Tox21)
Records with an inconclusive call do not appear. The source made the active and inactive calls. Unless noted, calls follow the shape of the full dose curve.

How the values were obtained:
[1] = Nuclear factor erythroid 2-related factor 2/antioxidant responsive element (Nrf2/ARE) small molecule agonists: qHTS cell viability counter screen in human keratinocytes (AID 1919968; active = well fitted curve in the direction sought with a large enough effect in the repeat runs; an effect the other way counts as inactive or inconclusive; also: nearly all actives have a fitted effect of over 55% in size)
Summary of the method: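 Measured as CellTiter-Fluor fluorescence, this readout tracks cytotoxicity in the same wells as the ARE-luciferase screen. HaCaT reporter cells (1,500/well) received compounds after a 5 h pre-incubation and were exposed for 23 h.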

[2] = molecular target: Gonadotropin-releasing hormone receptor (Homo sapiens) (UniProt P30968); test: Human gonadotropin-releasing hormone receptor (GnRHR) small molecule agonists, calcium flux assay in GnRHR-HEK293 cells (AID 1920063); also: nearly all actives have a fitted effect of over 35% in size
Summary of the method: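 Fluorescence kinetics (480 nm excitation, 540 nm emission; 3 min, 1 s steps) report calcium mobilisation in human GnRHR-HEK293 cells in agonist mode. Dye incubation: 1 h, 37 C.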

[3] = molecular target: KiSS-1 receptor (Homo sapiens) (UniProt Q969F8); test: Human kisspeptin (KISS1R) small molecule agonists, calcium flux assay in KISS1R-HEK293 cells (AID 1920064; active = well fitted curve in the direction sought with a large enough effect in the repeat runs; an effect the other way counts as inactive or inconclusive)
Summary of the method: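 Measures KISS1R agonism through calcium-sensitive dye fluorescence in stably transfected HEK293 cells, read for 3 min after pin-tool compound delivery; 15-point titrations in triplicate.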

[4] = G protein-coupled receptor (GPCR) small molecule agonists, calcium flux assay: HEK293 wild type cell line counter screen (AID 1920065)
Summary of the method: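 Readout: fluorescence at 480 nm excitation/540 nm emission, sampled at 1 s intervals for 3 min. Cells had been cultured 18 h, then dye-loaded 1 h at 37 C before compound or ATP addition.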

[5] = p53 small molecule agonists, cell-based qHTS assay with human liver microsomes (AID 1963577);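 also: p53 response element beta-lactamase reporter cells with liver microsomes plus NADPH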
Summary of the method: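 HLM-supplemented p53RE-bla reporter assay: 16 h compound exposure at 37 C, microsomes and NADPH each 0.5 mg/mL final, read by fluorescence intensity.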

[6] = p53 small molecule agonists, cell-based qHTS assay with rat liver microsomes (AID 1963578)
Summary of the method: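 Quantitative HTS of the Tox21 10K library: p53RE-bla cells, rat liver microsomes plus NADPH at 0.5 mg/mL final each, 16 h at 37 C, beta-lactamase fluorescence detection.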

[7] = p53 small molecule agonists, cell-based qHTS assay with human liver microsomes: qHTS cell viability counter screen (AID 1963579); also: nearly all actives have a fitted effect of over 45% in size
Summary of the method: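 Viability of p53RE-bla cells is measured as CellTiter-Glo luminescence following a 16 h, 37 C incubation with compound, liver microsomes from human donors and NADPH.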

[8] = p53 small molecule agonists, cell-based qHTS assay with rat liver microsomes: qHTS cell viability counter screen (AID 1963580); also: nearly all actives have a fitted effect of over 45% in size
Summary of the method: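 HCT-116 p53RE-bla, 4,000 cells/well, 5 h pre-incubation; cpd + rat liver microsomes 0.5 mg/mL + NADPH 0.5 mg/mL (final); 16 h, 37 C; CellTiter-Glo, 30 min RT; luminescence.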

[9] = p53 small molecule agonists, cell-based qHTS assay: qHTS cell viability counter screen (AID 1963581); also: nearly all actives have a fitted effect of over 45% in size
Summary of the method: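 In the same plates used for the p53 bla reporter, HCT-116 cells given compounds for 16 h at 37 C received CellTiter-Glo; luminescence was recorded 30 min later at room temperature.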

[10] = p53 small molecule agonists, cell-based qHTS assay (AID 1963582; active = well fitted activation curve with a large enough effect in the signal ratio in the repeat runs, not every such curve was filed as active; the % refers to the signal ratio)
Summary of the method: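 Compounds are pin-transferred in DMSO onto p53RE-bla cells and incubated 16 h at 37 C. The B/G FRET beta-lactamase substrate is then applied for 2 h at RT and fluorescence recorded.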

[11] = molecular target: 5-hydroxytryptamine receptor 2A (Homo sapiens) (UniProt P28223); test: 5-hydroxytryptamine receptor 2A (HTR2A) small molecule antagonists, cell-based qHTS assay (AID 1963586); also: nearly all actives have a fitted effect of over 45% in size
Summary of the method: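 Antagonist-mode intracellular calcium assay: DOI (4 nM) added after 5 min compound pre-incubation at room temperature to dye-loaded HTR2A-CHO cells. Fluorescence followed for 3 min, sampled every second.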

[12] = molecular target: Muscarinic acetylcholine receptor M1 (Homo sapiens) (UniProt P11229); test: Cholinergic receptor muscarinic 1 (CHRM1) small molecule agonists, cell-based qHTS assay (AID 1963589); also: nearly all actives have a fitted effect of over 35% in size
Summary of the method: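 Each compound was tested at 15 concentrations across three independent runs on dye-loaded CHO cells stably expressing human CHRM1, reading intracellular calcium fluorescence kinetically at 1 sec intervals.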

[13] = cAMP Responsive Elements (CRE) small molecule agonists, cell-based qHTS assay (AID 1963590)
Summary of the method: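 Cell line: CRE-bla HEK 293T; medium DMEM/10% dialyzed FBS/0.1 mM NEAA/1 mM pyruvate/25 mM HEPES; 3 h compound exposure; beta-lactamase FRET readout after 2 h substrate loading at RT.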

[14] = cAMP Responsive Elements (CRE) small molecule antagonists, cell-based qHTS assay (AID 1963591; active = well fitted inhibition curve with a large enough effect in the signal ratio in the repeat runs, not every such curve was filed as active; the % refers to the signal ratio)
Summary of the method: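 Inhibition of NKH477-driven (0.25 uM final) CRE-beta-lactamase signal in HEK293T cells, 3 h compound exposure at 37 °C, detected by FRET substrate fluorescence.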

[15] = molecular target: Beta-2 adrenergic receptor (Homo sapiens) (UniProt P07550); test: Adrenergic beta2 receptor (ADRB2) small molecule antagonists, cell-based qHTS assay (AID 1963592); also: series mostly up to about 92 µM; nearly all actives have a fitted effect of over 50% in size
Summary of the method: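 Cells (CHO, stable ADRB2 overexpression) incubated 18-20hr at 37C; compounds added from DMSO; agonist mix (1nM isoproterenol, 100uM IBMX, 25uM Ro-20-1724) added; 0.5hr RT; d2-cAMP and anti-cAMP-cryptate added; 1hr RT; 665/615 nm read.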

[16] = molecular target: D(2) dopamine receptor (Homo sapiens) (UniProt P14416); test: Dopamine D2 receptor (DRD2) small molecule agonists, cell-based qHTS assay (AID 1963594); also: nearly all actives have a fitted effect of over 35% in size
Summary of the method: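 cAMP accumulation in DRD2-HEK293 cells measured by HTRF after 1 h detection; compounds added 10 min before NKH477 (200nM […]) forskolin-analogue stimulation, 30 min at room temperature, with Ro20-1724 present at 0.1 mM final.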

[17] = molecular target: D(2) dopamine receptor (Homo sapiens) (UniProt P14416); test: Dopamine D2 receptor (DRD2) small molecule antagonists, cell-based qHTS assay (AID 1963595; active = well fitted inhibition curve with a large enough effect in the signal ratio in the repeat runs, with a control signal flat; the % refers to the signal ratio)
Summary of the method: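 Human DRD2 antagonist qHTS measuring cAMP by HTRF. The cells are exposed to compound for 10 min, then to NKH477 (200 nM) and quinpirole (12 nM) for 30 min at RT, with Ro20-1724 (0.1 mM) present throughout.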

[18] = molecular target: 5-hydroxytryptamine receptor 2A (Homo sapiens) (UniProt P28223); test: 5-hydroxytryptamine receptor 2A (HTR2A) small molecule agonists, cell-based qHTS assay (AID 1963587); also: nearly all actives have a fitted effect of over 30% in size
Summary of the method: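 Kinetic calcium-flux fluorescence (2 min, 1 sec intervals) after compound addition in agonist mode. HTR2A-CHO cells were cultured 18 h, then dye-loaded 1 h at 37 C.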

[19] = molecular target: Muscarinic acetylcholine receptor M1 (Homo sapiens) (UniProt P11229); test: Cholinergic receptor muscarinic 1 (CHRM1) small molecule antagonists, cell-based qHTS assay (AID 1963588); also: nearly all actives have a fitted effect of over 40% in size
Summary of the method: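 CHRM1-CHO calcium-flux assay, antagonist mode. Cells were seeded 18 h, dye-loaded 1 h at 37 C and given compound for 5 min at RT, then acetylcholine was added at 50nM. FDSS fluorescence was read 3 min; 15 concentrations, three runs.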

[20] = molecular target: Beta-2 adrenergic receptor (Homo sapiens) (UniProt P07550); test: Adrenergic beta2 receptor (ADRB2) small molecule agonists, cell-based qHTS assay (AID 1963593);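 also: CHO cells stably overexpressing human ADRB2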
Summary of the method: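 CHO cells stably over-expressing ADRB2 were plated overnight at 37C, then dosed with compounds plus a stimulation mix containing 100uM IBMX and 25uM Ro-20-1724 for 0.5hr at room temperature. cAMP was measured by HTRF competition, 1hr.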

Measured: Potency

Chain of Muscarinic acetylcholine receptor M1 (Homo sapiens) (P11229 whole entry, looked up): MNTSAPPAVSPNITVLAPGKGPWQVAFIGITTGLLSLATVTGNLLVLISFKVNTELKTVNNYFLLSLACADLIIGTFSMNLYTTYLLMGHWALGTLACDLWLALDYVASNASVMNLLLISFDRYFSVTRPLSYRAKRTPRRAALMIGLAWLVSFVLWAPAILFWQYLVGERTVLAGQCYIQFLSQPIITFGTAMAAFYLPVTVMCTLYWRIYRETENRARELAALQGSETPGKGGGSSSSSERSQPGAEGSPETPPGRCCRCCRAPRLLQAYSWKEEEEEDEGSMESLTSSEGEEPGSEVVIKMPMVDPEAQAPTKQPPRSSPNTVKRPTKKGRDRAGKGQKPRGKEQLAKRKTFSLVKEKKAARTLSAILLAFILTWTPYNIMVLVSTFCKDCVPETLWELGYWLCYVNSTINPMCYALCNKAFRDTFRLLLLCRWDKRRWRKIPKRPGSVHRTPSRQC
Chain of D(2) dopamine receptor (Homo sapiens) (P14416 whole entry, looked up): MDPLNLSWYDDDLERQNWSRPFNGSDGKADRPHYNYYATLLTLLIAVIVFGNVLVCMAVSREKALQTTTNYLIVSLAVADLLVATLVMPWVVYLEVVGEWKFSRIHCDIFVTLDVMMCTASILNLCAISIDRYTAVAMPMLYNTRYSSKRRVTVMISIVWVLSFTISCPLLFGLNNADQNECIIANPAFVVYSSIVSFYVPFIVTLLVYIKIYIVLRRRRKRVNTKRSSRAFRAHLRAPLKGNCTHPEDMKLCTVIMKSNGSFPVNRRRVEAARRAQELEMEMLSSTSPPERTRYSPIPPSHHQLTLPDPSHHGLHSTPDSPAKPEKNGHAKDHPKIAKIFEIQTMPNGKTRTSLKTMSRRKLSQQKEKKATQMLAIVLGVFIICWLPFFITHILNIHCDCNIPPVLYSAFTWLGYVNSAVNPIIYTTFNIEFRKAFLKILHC
Chain of Gonadotropin-releasing hormone receptor (Homo sapiens) (P30968 whole entry, looked up): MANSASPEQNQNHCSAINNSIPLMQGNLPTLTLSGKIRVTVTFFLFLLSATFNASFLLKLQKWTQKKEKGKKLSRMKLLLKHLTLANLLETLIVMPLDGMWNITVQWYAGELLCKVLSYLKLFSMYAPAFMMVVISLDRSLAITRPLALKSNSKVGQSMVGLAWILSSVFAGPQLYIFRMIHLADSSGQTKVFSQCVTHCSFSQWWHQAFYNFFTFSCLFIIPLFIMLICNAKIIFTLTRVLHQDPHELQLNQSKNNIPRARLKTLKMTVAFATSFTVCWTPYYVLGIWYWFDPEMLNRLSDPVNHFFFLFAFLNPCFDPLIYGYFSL
Chain of KiSS-1 receptor (Homo sapiens) (Q969F8 whole entry, looked up): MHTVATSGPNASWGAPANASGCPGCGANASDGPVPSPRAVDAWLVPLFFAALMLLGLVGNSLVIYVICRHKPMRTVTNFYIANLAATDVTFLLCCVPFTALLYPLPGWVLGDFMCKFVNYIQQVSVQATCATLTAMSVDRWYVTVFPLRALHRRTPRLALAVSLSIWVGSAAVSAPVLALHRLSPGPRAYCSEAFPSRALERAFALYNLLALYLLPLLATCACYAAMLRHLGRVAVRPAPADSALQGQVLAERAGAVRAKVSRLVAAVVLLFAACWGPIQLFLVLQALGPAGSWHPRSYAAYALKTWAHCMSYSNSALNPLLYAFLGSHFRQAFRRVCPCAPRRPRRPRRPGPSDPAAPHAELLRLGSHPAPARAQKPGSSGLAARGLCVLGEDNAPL
Chain of 5-hydroxytryptamine receptor 2A (Homo sapiens) (P28223 whole entry, looked up): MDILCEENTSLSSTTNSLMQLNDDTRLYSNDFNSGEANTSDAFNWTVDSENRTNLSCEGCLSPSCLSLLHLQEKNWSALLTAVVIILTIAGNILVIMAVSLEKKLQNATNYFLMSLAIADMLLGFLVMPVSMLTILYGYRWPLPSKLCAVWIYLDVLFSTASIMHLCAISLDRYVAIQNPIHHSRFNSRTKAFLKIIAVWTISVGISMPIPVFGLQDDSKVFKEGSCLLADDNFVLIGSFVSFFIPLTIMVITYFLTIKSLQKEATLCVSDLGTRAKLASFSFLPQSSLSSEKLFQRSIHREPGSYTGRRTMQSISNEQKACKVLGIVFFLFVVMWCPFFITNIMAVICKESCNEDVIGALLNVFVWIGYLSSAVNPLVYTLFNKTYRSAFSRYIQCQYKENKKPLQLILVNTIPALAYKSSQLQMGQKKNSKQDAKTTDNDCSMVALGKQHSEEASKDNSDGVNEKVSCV
Chain of Beta-2 adrenergic receptor (Homo sapiens) (P07550 whole entry, looked up): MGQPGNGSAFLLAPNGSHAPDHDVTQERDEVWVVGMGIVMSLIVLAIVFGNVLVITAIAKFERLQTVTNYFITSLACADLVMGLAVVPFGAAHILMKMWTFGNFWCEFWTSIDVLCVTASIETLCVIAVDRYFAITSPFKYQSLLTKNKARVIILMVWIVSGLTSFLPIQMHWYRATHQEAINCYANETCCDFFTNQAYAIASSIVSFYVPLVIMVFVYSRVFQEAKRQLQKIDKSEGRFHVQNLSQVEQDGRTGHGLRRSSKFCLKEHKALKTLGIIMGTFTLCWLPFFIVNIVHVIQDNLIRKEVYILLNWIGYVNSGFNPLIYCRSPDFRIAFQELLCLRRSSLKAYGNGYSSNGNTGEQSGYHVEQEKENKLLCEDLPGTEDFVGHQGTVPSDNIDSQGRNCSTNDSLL

C=CCCCCCCC=C
not listed: [18] | [19] | [20]
inactive: all other assays above

N=C(N)N
not listed: [11] | [16] | [20]
inactive: all other assays above

CC(C)COC(=O)c1ccc(O)cc1
not listed: [13] | [14] | [16] | [17] | [20]
inactive: all other assays above

CC(=O)OC(C)OC(C)=O
not listed: [11] | [13] | [15] | [20]
inactive: all other assays above

CC(C)=CCCC(C)CCOC=O (centres undefined)
not listed: [11]
inactive: all other assays above

O=C(c1ccc(O)cc1)c1ccc(O)c(O)c1O
not listed: [11] | [13] | [14] | [15] | [16] | [17] | [20]
inactive: all other assays above

O=C(CS(=O)Cc1ccco1)NC/C=C\COc1cc(CN2CCCCC2)ccn1 (centres undefined)
not listed: [12]
inactive: all other assays above

N#CCCOCCC#N
not listed: [12] | [20]
inactive: all other assays above
